Results published in PubChem BioAssay AID1159580 (chemical genetic matrix, 2015).
Values joined by “and” are separate entries in the source; they are usually repeats but may differ in a detail not shown here. Equal values may be shown once. Out of some 5,500 compounds screened, about 2,000 (36%) were called active. Another 18% or so got no clear call; they are omitted. Rule as the data show it: active = normalized growth mostly below about 0.91 (no sharp cut-off); inconclusive = no clear call, values can overlap the other calls; inactive = mostly above about 0.92. This is one part of the list.

Test: chemical genetic growth profiling, strain panel (AID 1159580);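 also: tested at 20 µM; growth read once vehicle control cultures reached saturation at 30 °C; 1 = growth at the plate median or of vehicle wells; lower values mean less growth of the strain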
Conditions: S. cerevisiae deletion strains, growth OD

Measured: normalized growth

COc1ccc2ccc(=O)oc2c1
inactive: locus YAL013W, strain DEP1, active compounds read low 1.01 | locus YAL021C, strain ccr4, active compounds read low 1 | locus YAL026C, strain drs2, active compounds read low 1 | locus YAL030W, strain snc1, active compounds read low 1 | locus YBL061C, strain skt5, active compounds read low 1 | locus YBR009C, strain hhf1, active compounds read low 1.02 | locus YBR021W, strain FUR4, active compounds read low 0.997 | locus YBR023C, strain chs3, active compounds read low 1.01 | locus YBR171W, strain sec66, active compounds read low 0.988 | locus YBR229C, strain ROT2, active compounds read low 1.02 | locus YBR231C, strain swc5, active compounds read low 0.987 | locus YBR279W, strain paf1, active compounds read low 1 | locus YCL011C, strain gbp2, active compounds read low 0.98 | locus YCL016C, strain dcc1, active compounds read low 1 | locus YCL029C, strain bik1, active compounds read low 0.999 | locus YCL061C, strain MRC1, active compounds read low 1 | locus YCL069W, strain vba3, active compounds read low 0.988 | locus YCR088W, strain abp1, active compounds read low 0.992 | locus YDL005C, strain med2, active compounds read low 0.996 | locus YDL035C, strain GPR1, active compounds read low 1.04 | locus YDL040C, strain nat1, active compounds read low 1 | locus YDL074C, strain BRE1, active compounds read low 1.04 | locus YDL101C, strain DUN1, active compounds read low 1.01 | locus YDL185W, strain tfp1, active compounds read low 1.03 | locus YDL192W, strain arf1, active compounds read low 1.01 | locus YDR001C, strain nth1, active compounds read low 0.991 | locus YDR069C, strain doa4, active compounds read low 0.99 | locus YDR101C, strain arx1, active compounds read low 0.985 | locus YDR137W, strain rgp1, active compounds read low 0.977 | locus YDR150W, strain NUM1, active compounds read low 1.01 | locus YDR159W, strain sac3, active compounds read low 0.973 | locus YDR162C, strain NBP2, active compounds read low 1.03 | locus YDR195W, strain ref2 1.01 | locus YDR297W, strain sur2, active compounds read low 1 | locus YDR318W, strain mcm21, active compounds read low 1.02 | locus YDR334W, strain swr1, active compounds read low 0.987 | locus YDR335W, strain msn5, active compounds read low 0.998 | locus YDR388W, active compounds read low 1.04 | locus YDR392W, strain spt3, active compounds read low 0.964 | locus YDR502C, strain sam2, active compounds read low 1.02 | locus YEL003W, strain gim4, active compounds read low 1.01 | locus YEL037C, strain rad23, active compounds read low 1 | locus YEL061C, strain CIN8 (second series), active compounds read low 0.983 | locus YEL061C, strain CIN8, active compounds read low 1.01 | locus YER015W, strain faa2, active compounds read low 1 | locus YER016W, strain bim1, active compounds read low 1 | locus YER110C, active compounds read low 1.02 | locus YER111C, strain swi4, active compounds read low 0.998 | locus YER155C, strain BEM2 (second series), active compounds read low 0.97 | locus YER155C, strain BEM2, active compounds read low 1 | locus YER167W, strain BCK2, active compounds read low 1.01 | locus YFR010W, strain ubp6, active compounds read low 0.98 | locus YGL078C, strain dbp3, active compounds read low 1.01 | locus YGL086W, strain mad1, active compounds read low 1.02 | locus YGL167C, strain pmr1, active compounds read low 1.02 | locus YGL173C, strain kem1, active compounds read low 1.02 | locus YGL227W, strain vid30, active compounds read low 0.983 | locus YGL240W, strain doc1, active compounds read low 0.973 | locus YGL248W, strain PDE1, active compounds read low 1.05 | locus YGL253W, strain hxk2, active compounds read low 0.986 | locus YGR135W, strain pre9, active compounds read low 1.01 | locus YGR252W, strain gcn5, active compounds read low 0.964 | locus YHR013C, strain ard1, active compounds read low 1.04 | locus YHR027C, strain rpn1, active compounds read low 0.999 | locus YHR030C, strain SLT2, active compounds read low 1.02 and 0.994 | locus YHR079C, strain IRE1 (second series), active compounds read low 1.01 | locus YHR079C, strain IRE1, active compounds read low 0.997 | locus YHR094C, strain hxt1, active compounds read low 1.04 | locus YHR129C, strain ARP1, active compounds read low 1.02 | locus YHR142W, strain chs7, active compounds read low 1.01 | locus YHR200W, strain rpn10, active compounds read low 1.01 | locus YIL066C, strain RNR3, active compounds read low 1.02 | locus YIL073C, strain SPO22, active compounds read low 1.11 | locus YIL125W, strain kgd1, active compounds read low 1.03 | locus YIR030C, strain dcg1, active compounds read low 1.01 | locus YJL092W, strain hpr5, active compounds read low 0.998 | locus YJL095W, strain BCK1 (second series), active compounds read low 1.01 | locus YJL095W, strain BCK1, active compounds read low 1.01 and 1.02 | locus YJL115W, strain asf1, active compounds read low 0.992 | locus YJL129C, strain trk1, active compounds read low 0.99 | locus YJL134W, strain LCB3, active compounds read low 1.01 | locus YJL154C, strain vps35, active compounds read low 0.999 | locus YJL164C, strain tpk1, active compounds read low 1.02 | locus YJL166W, strain qcr8, active compounds read low 1.01 | locus YJL168C, strain set2, active compounds read low 1.02 | locus YJL187C, strain SWE1 (second series), active compounds read low 1.02 | locus YJL187C, strain SWE1, active compounds read low 0.995 | locus YJR066W, strain TOR1, active compounds read low 0.934 | locus YKL009W, strain mrt4, active compounds read low 1 | locus YKL068W, active compounds read low 1.04 | locus YKL085W, strain MDH1 (second series), active compounds read low 1.02 | locus YKL085W, strain MDH1, active compounds read low 1.02 | locus YKL160W, strain elf1, active compounds read low 1.02 | locus YKR001C, strain vps1, active compounds read low 1.03 | locus YKR026C, strain gcn3, active compounds read low 0.98 | locus YKR091W, strain srl3, active compounds read low 1.02 | locus YLL001W, strain dnm1, active compounds read low 0.985 | locus YLL026W, active compounds read low 1 | locus YLL041C, strain sdh2, active compounds read low 0.996 | locus YLR027C, strain aat2, active compounds read low 0.992 | locus YLR039C, strain RIC1, active compounds read low 1.15 | locus YLR058C, strain SHM2, active compounds read low 1.02 | locus YLR102C, strain apc9, active compounds read low 1.03 | locus YLR113W, strain HOG1, active compounds read low 1.02 | locus YLR221C, strain rsa3, active compounds read low 0.987 | locus YLR258W, strain gsy2, active compounds read low 1.02 | locus YLR262C, strain YPT6 (second series), active compounds read low 1.02 | locus YLR268W, strain sec22, active compounds read low 1.02 | locus YLR320W, strain mms22, active compounds read low 0.993 | locus YLR330W, strain CHS5, active compounds read low 1.03 | locus YLR342W, strain FKS1 (second series), active compounds read low 1.05 | locus YLR342W, strain FKS1, active compounds read low 1 | locus YLR357W, strain rsc2, active compounds read low 0.984 | locus YLR370C, strain arc18, active compounds read low 0.989 | locus YLR371W, strain rom2, active compounds read low 1.05 | locus YLR384C, strain iki3, active compounds read low 0.995 | locus YLR418C, strain cdc73, active compounds read low 1.02 | locus YML016C, strain PPZ1, active compounds read low 1.02 | locus YML032C, strain rad52, active compounds read low 0.997 | locus YML120C, strain ndi1, active compounds read low 0.999 | locus YML124C, strain tub3, active compounds read low 1.02 | locus YMR058W, strain fet3, active compounds read low 0.98 | locus YMR078C, strain ctf18, active compounds read low 1.01 | locus YMR125W, strain sto1, active compounds read low 0.984 | locus YMR129W, active compounds read low 1.01 | locus YMR205C, strain PFK2, active compounds read low 1.06 | locus YMR223W, strain ubp8, active compounds read low 1.02 | locus YMR231W, strain pep5, active compounds read low 0.996 | locus YMR307W, strain GAS1, active compounds read low 1.09 | locus YNL067W, strain RPL9B, active compounds read low 1.01 | locus YNL071W, strain lat1, active compounds read low 1.01 | locus YNL153C, strain GIM3, active compounds read low 1.01 | locus YNL183C, strain NPR1, active compounds read low 0.949 | locus YNL209W, strain ssb2, active compounds read low 1.01 | locus YNL233W, strain BNI4, active compounds read low 1.04 | locus YNL248C, strain rpa49, active compounds read low 0.974 | locus YNL250W, strain rad50, active compounds read low 1.07 | locus YNL271C, strain bni1, active compounds read low 1.01 | locus YNL298W, strain CLA4, active compounds read low 0.997 | locus YNL307C, strain MCK1, active compounds read low 1.03 | locus YNL322C, strain KRE1 (second series), active compounds read low 1 | locus YNL322C, strain KRE1, active compounds read low 1 | locus YNR049C, strain mso1, active compounds read low 1 | locus YNR052C, strain pop2, active compounds read low 1.04 | locus YOL006C, strain TOP1, active compounds read low 1.09 | locus YOL012C, strain htz1 0.887 | locus YOL147C, strain pex11, active compounds read low 1.02 | locus YOR001W, strain rrp6, active compounds read low 0.954 | locus YOR061W, strain CKA2, active compounds read low 1.02 | locus YOR069W, strain VPS5, active compounds read low 0.999 | locus YOR070C, strain gyp1, active compounds read low 1.01 | locus YOR080W, strain dia2, active compounds read low 1 | locus YOR083W, strain WHI5, active compounds read low 1.06 | locus YOR106W, strain vam3, active compounds read low 1.01 | locus YOR136W, strain idh2, active compounds read low 1.01 | locus YOR144C, strain elg1, active compounds read low 1.01 | locus YOR184W, strain ser1, active compounds read low 1 | locus YOR231W, strain MKK1, active compounds read low 1.01 | locus YOR265W, strain rbl2, active compounds read low 0.996 | locus YOR270C, strain vph1, active compounds read low 1.07 | locus YOR290C, strain snf2, active compounds read low 0.995 | locus YOR316C, strain cot1, active compounds read low 1.01 | locus YPL051W, strain arl3, active compounds read low 0.995 | locus YPL055C, strain LGE1, active compounds read low 1.07 | locus YPL078C, strain atp4, active compounds read low 1.01 | locus YPL106C, strain sse1, active compounds read low 0.98 | locus YPL240C, strain hsp82, active compounds read low 0.995 | locus YPL241C, strain CIN2, active compounds read low 1.02 | locus YPL256C, strain CLN2, active compounds read low 0.994 | locus YPR119W, strain clb2, active compounds read low 1.01 | locus YPR141C, strain kar3, active compounds read low 1.01 | locus YPR163C, strain tif3, active compounds read low 1.02 | locus YPR167C, strain met16, active compounds read low 1.02 | strain wtn01, active compounds read low 1.01
